The test deals with furin, P09958. Nature of the test: furin cleavage Z-score vs untreated control; higher = more cleavage, active = 3.5 or more, inactive = 1 or less, 8 variable residues between constant flanks. Summed up:
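Sequencing of released DNA, tagged with adapters by PCR, gave read counts used as abundance. That DNA was freed when purified furin cut N-terminally bead-bound 8-mer peptides fused to a cDNA oligonucleotide, in 0.01 ml reactions at 1:10 enzyme:substrate in 50 mM HEPES pH 7.5 with CaCl2 and NaCl, lasting 7.5, 15 or 30 min. The cleavage Z-score was the lowess-adjusted log count versus furin-free reactions, scaled by median absolute deviation.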

The list shows a part of the results. The true hit rate is not given.

furin, P09958, sequence (P09958 whole entry, the tested form may be a part): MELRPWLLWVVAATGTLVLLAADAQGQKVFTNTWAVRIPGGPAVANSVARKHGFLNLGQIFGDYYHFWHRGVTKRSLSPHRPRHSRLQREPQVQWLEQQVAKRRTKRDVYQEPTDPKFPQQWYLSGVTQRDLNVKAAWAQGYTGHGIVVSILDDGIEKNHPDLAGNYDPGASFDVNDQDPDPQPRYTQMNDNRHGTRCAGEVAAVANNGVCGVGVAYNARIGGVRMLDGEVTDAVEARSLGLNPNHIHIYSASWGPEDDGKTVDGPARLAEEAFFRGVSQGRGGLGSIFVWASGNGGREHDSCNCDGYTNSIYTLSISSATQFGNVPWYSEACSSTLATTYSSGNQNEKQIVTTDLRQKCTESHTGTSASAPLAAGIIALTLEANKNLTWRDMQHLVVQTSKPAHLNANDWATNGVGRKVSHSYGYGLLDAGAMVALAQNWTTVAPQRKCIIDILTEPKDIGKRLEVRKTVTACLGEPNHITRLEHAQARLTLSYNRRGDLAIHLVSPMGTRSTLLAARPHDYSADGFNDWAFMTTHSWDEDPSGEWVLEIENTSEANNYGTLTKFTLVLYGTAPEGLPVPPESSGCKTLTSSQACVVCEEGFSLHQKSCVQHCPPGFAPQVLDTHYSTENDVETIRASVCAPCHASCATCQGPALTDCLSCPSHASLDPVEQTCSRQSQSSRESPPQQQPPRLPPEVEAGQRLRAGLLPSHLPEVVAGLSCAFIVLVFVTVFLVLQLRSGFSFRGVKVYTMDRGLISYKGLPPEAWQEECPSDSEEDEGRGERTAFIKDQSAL

For the sequence CAVGSSIASWAGNASASA [HC513], the “furin cleavage Z-score” value was 1.24 (7.5 min), 0.758 (inactive) (15 min) and 1.42 (30 min).
CAEVVTSIWVAGNASASA [HC2204]: the “furin cleavage Z-score” value runs as follows: (7.5 min) -1.22 (inactive); (15 min) -0.886 (inactive); (30 min) -0.589 (inactive).
As for CAQTFLATCIAGNASASA [HC694], the “furin cleavage Z-score” value (7.5 min) is -1.16 (inactive), the “furin cleavage Z-score” value (15 min) came out at 1.03 and the “furin cleavage Z-score” value (30 min) was 0.494 (inactive).
With CAEVVTCTWVAGNASASA [HC154], the “furin cleavage Z-score” value (7.5 min) is 0.26 (inactive), the “furin cleavage Z-score” value (15 min) is 0.377 (inactive) and the “furin cleavage Z-score” value (30 min) is 0.00628 (inactive).
On to CAWAKHMWNFAGNASASA [HC1041], for which the “furin cleavage Z-score” value by setting is: (7.5 min) 2.37; (15 min) 1.51; (30 min) -0.0839 (inactive).
On to CARRARFVSKAGNASASA [FS-2592], for which the “furin cleavage Z-score” value by setting is: (7.5 min) 1.79; (15 min) 3.6 (active); (30 min) 4.51 (active).
The like results for CARQSRAPSKAGNASASA [FS-3044] were, in that order, -0.34 (inactive), -1.03 (inactive) and 0.0856 (inactive).
In the case of CARRARVVWCAGNASASA [FS-1773], the “furin cleavage Z-score” value (7.5 min) was -0.495 (inactive), the “furin cleavage Z-score” value (15 min) is -0.908 (inactive) and the “furin cleavage Z-score” value (30 min) was -1.05 (inactive).
With CATSCGNTLTAGNASASA [HC1514], the “furin cleavage Z-score” value was 0.831 (inactive) (7.5 min), -1.07 (inactive) (15 min) and 0.652 (inactive) (30 min).
Turning to CALSSRTARSAGNASASA [FS-828], the “furin cleavage Z-score” value was 10.9 (active) (7.5 min), 12.5 (active) (15 min) and 10.5 (active) (30 min).
Turning to CALSSRVPRSAGNASASA [FS-616], the “furin cleavage Z-score” value runs as follows: (7.5 min) 10.7 (active); (15 min) 10.8 (active); (30 min) 8.57 (active).
Take CATSNRQPRKAGNASASA [FS-1426]: the “furin cleavage Z-score” value is, setting by setting: (7.5 min) 0.777 (inactive); (15 min) 2.06; (30 min) 3.28.
On to CALSSREARVAGNASASA [FS-273], for which the “furin cleavage Z-score” value is, setting by setting: (7.5 min) 0.397 (inactive); (15 min) 1.38; (30 min) -0.0178 (inactive).
For the sequence CAVYSTTSRSAGNASASA [HC1389], the “furin cleavage Z-score” value reads like this: (7.5 min) 0.122 (inactive); (15 min) -0.119 (inactive); (30 min) -0.531 (inactive).
With CAVSGRVPRSAGNASASA [FS-1103], the “furin cleavage Z-score” value (7.5 min) is 8.22 (active), the “furin cleavage Z-score” value (15 min) was 7.59 (active) and the “furin cleavage Z-score” value (30 min) was 5.91 (active).
For CAPFSRVPRKAGNASASA [FS-1380] the same measures were 4.53 (active), 5.54 (active) and 7.08 (active).
CAPFPRDVGKAGNASASA [FS-2542]: the “furin cleavage Z-score” value was 0.749 (inactive) (7.5 min), 0.654 (inactive) (15 min) and -0.494 (inactive) (30 min).
As for CAEVVVCCSMAGNASASA [HC2130], the “furin cleavage Z-score” value runs as follows: (7.5 min) 0.168 (inactive); (15 min) -0.257 (inactive); (30 min) -0.566 (inactive).
Regarding CAVSGRRNRSAGNASASA [FS-1435], the “furin cleavage Z-score” value runs as follows: (7.5 min) 7.11 (active); (15 min) 8.52 (active); (30 min) 7.39 (active).
As to CALSSRHSRSAGNASASA [FS-688], the “furin cleavage Z-score” value runs as follows: (7.5 min) 7.04 (active); (15 min) 9.83 (active); (30 min) 7.06 (active).
With CARIGRTARSAGNASASA [FS-559], the “furin cleavage Z-score” value was 14.2 (active) (7.5 min), 12.8 (active) (15 min) and 11.2 (active) (30 min).
On to CAESGRENRSAGNASASA [FS-764], for which the “furin cleavage Z-score” value (7.5 min) is 0.222 (inactive), the “furin cleavage Z-score” value (15 min) is 0.598 (inactive) and the “furin cleavage Z-score” value (30 min) was -0.14 (inactive).
As to CADVVTSTWVAGNASASA [HC2151], the “furin cleavage Z-score” value is 0.471 (inactive) (7.5 min), -0.0629 (inactive) (15 min) and 0.991 (inactive) (30 min).
CALLGPADGMAGNASASA [HC666]: the “furin cleavage Z-score” value (7.5 min) is -0.849 (inactive), the “furin cleavage Z-score” value (15 min) was -0.827 (inactive) and the “furin cleavage Z-score” value (30 min) was -0.909 (inactive).
Take CATYVYNHLTAGNASASA [HC634]: the “furin cleavage Z-score” value reads like this: (7.5 min) -0.232 (inactive); (15 min) 0.658 (inactive); (30 min) 0.0846 (inactive).
The like results for CAYEECSQHLAGNASASA [HC1669] were, in that order, 1.21, 0.943 (inactive) and 2.11.
Regarding CAEVVTSTWMAGNASASA [HC2246], the “furin cleavage Z-score” value by setting is: (7.5 min) 1.57; (15 min) 0.473 (inactive); (30 min) 0.947 (inactive).
As for CAVSSRKSRWAGNASASA [FS-1501], the “furin cleavage Z-score” value (7.5 min) was found to be 3.21, the “furin cleavage Z-score” value (15 min) is 3.75 (active) and the “furin cleavage Z-score” value (30 min) is 5.97 (active).
On to CAQSSRHRRAAGNASASA [FS-851], for which the “furin cleavage Z-score” value reads like this: (7.5 min) 13.1 (active); (15 min) 12.7 (active); (30 min) 10.3 (active).
On to CAVSSRHRRAAGNASASA [FS-1106], for which the “furin cleavage Z-score” value was 12.3 (active) (7.5 min), 12.4 (active) (15 min) and 10.3 (active) (30 min).
The like results for CANSKRKSRPAGNASASA [FS-1145] were, in that order, -2.35 (inactive), 0.946 (inactive) and -1.84 (inactive).
Consider CAQSSRQPRPAGNASASA [FS-141], for which the “furin cleavage Z-score” value runs as follows: (7.5 min) -0.311 (inactive); (15 min) -0.656 (inactive); (30 min) -0.417 (inactive).
Turning to CAQWQVLPCSAGNASASA [HC496], the “furin cleavage Z-score” value was -0.675 (inactive) (7.5 min), 0.494 (inactive) (15 min) and 0.276 (inactive) (30 min).
Consider CARTGVRTITAGNASASA [HC800], for which the “furin cleavage Z-score” value by setting is: (7.5 min) -0.25 (inactive); (15 min) -0.718 (inactive); (30 min) -0.285 (inactive).
For the sequence CARRGPRLGVAGNASASA [HC180], the “furin cleavage Z-score” value (7.5 min) was -0.669 (inactive), the “furin cleavage Z-score” value (15 min) is -0.347 (inactive) and the “furin cleavage Z-score” value (30 min) was -0.923 (inactive).
For CAREKRELRQAGNASASA [FS-2657], the “furin cleavage Z-score” value (7.5 min) is 9.73 (active), the “furin cleavage Z-score” value (15 min) was 13.3 (active) and the “furin cleavage Z-score” value (30 min) was 9.26 (active).
In the case of CAGRSRELRQAGNASASA [FS-166], the “furin cleavage Z-score” value reads like this: (7.5 min) 2.87; (15 min) 2.42; (30 min) 4.09 (active).
Regarding CAGRSRDLRGAGNASASA [FS-165], the “furin cleavage Z-score” value is, setting by setting: (7.5 min) -0.794 (inactive); (15 min) -0.817 (inactive); (30 min) -1.52 (inactive).
For the sequence CAREKREKIKAGNASASA [FS-2208], the “furin cleavage Z-score” value (7.5 min) is -0.771 (inactive), the “furin cleavage Z-score” value (15 min) is -0.626 (inactive) and the “furin cleavage Z-score” value (30 min) was 0.291 (inactive).
On to CALLQRVRRAAGNASASA [FS-1360], for which the “furin cleavage Z-score” value by setting is: (7.5 min) 3.77 (active); (15 min) 3.58 (active); (30 min) 3.76 (active).
For CAADPRTWRSAGNASASA [FS-741], the “furin cleavage Z-score” value runs as follows: (7.5 min) -0.983 (inactive); (15 min) 1.45; (30 min) -0.478 (inactive).
As to CAADPRVRRAAGNASASA [FS-1298], the “furin cleavage Z-score” value was 10.1 (active) (7.5 min), 8.47 (active) (15 min) and 8.31 (active) (30 min).
On to CAQKKRGGTAAGNASASA [WN2], for which the “furin cleavage Z-score” value reads like this: (7.5 min) -0.625 (inactive); (15 min) -0.389 (inactive); (30 min) 0.122 (inactive).
As to CALIPRVRRAAGNASASA [FS-608], the “furin cleavage Z-score” value runs as follows: (7.5 min) 9.17 (active); (15 min) 10.3 (active); (30 min) 8.48 (active).
On to CAVNQRVRRAAGNASASA [FS-735], for which the “furin cleavage Z-score” value was 10 (active) (7.5 min), 8.42 (active) (15 min) and 8.51 (active) (30 min).
With CAADARVCSCAGNASASA [HC524], the “furin cleavage Z-score” value is, setting by setting: (7.5 min) 0.17 (inactive); (15 min) -2.96 (inactive); (30 min) -3.71 (inactive).
For CAENLVILNAAGNASASA [HC535] the same measures were -0.56 (inactive), -1.45 (inactive) and 0.00797 (inactive).
On to CALLQRKKKLAGNASASA [FS-823], for which the “furin cleavage Z-score” value (7.5 min) was 0.0701 (inactive), the “furin cleavage Z-score” value (15 min) was 0.355 (inactive) and the “furin cleavage Z-score” value (30 min) was -0.31 (inactive).

These data come from the supplement of paper PMC3545927.
